Data on 15 compounds can be found in PubChem BioAssay.

The nature of assay [1]: compound effects on lung adenocarcinoma cell viability – A549, calcein-AM fluorescence, 48 h, basal, profiling panel (AID 1162). The following applies: higher = more signal.
A short description of assay [2]: compound effects on differentiated 3T3-L1 adipocyte viability – cell-based, 3T3-L1 adipocytes, calcein-AM fluorescence, 48 h, basal, profiling panel (AID 1163). The following applies: 3T3-L1 adipocytes viability, higher = more signal.
Assay [3] in a line: compound effects on hepatocellular carcinoma cell viability – HepG2, calcein-AM fluorescence, 48 h, basal, profiling panel (AID 1164). The following applies: higher = more signal.
Assay [4] in a line: compound effects on multiple myeloma cell viability – MM1S, calcein-AM fluorescence, 48 h, basal, profiling panel (AID 1165).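 Further: viability of MM1S multiple myeloma cells under basal unstimulated conditions.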 Particulars: higher = more signal.
The nature of assay [5]: calcein-AM signal in unstimulated myeloma cells – cell-based, calcein-AM fluorescence, 48 h, PK04 Diversity Set, profiling panel (AID 1166).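 Further: cells grown under basal conditions without added stimulus.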 Particulars: RPMI8226 myeloma viability, higher = more signal.
Assay [6] is described as follows: JC-1 mitochondrial signal, unstimulated HepG2 cells – cell-based, JC-1 fluorescence, 24 h, 100 nL compound, profiling panel (AID 1167). The following applies: HepG2 mitochondrial potential, higher = more signal.
Assay [7] in a line: JC-1 mitochondrial signal, unstimulated adipocytes – cell-based, JC-1 fluorescence, 3T3-L1 adipocytes, 24 h, 100 nL compound, profiling panel (AID 1168). The following applies: JC-1 mitochondrial fluorescence, higher = more signal, called active from +8 up or from −8 down.
Assay [8] can be described thus: JC-1 mitochondrial signal, unstimulated myeloma cells – cell-based, JC-1 fluorescence, RPMI8226, 24 h, 100 nL compound, profiling panel (AID 1169). Particulars: JC-1 mitochondrial potential fluorescence, higher = more signal.
Assay [9] in a line: JC-1 mitochondrial signal, unstimulated MM1S myeloma – cell-based, JC-1 fluorescence, 24 h, 100 nL compound, profiling panel (AID 1170). Particulars: MM1S mitochondrial potential, higher = more signal.
Assay [10] in a line: resazurin metabolic signal in A549 cells – cell-based, resazurin fluorescence, 24 h, PK04 Diversity Set, profiling panel (AID 1171). The following applies: A549 viability, higher = more signal, called active from +8 up or from −8 down.

Each structure is given as a SMILES string. Active and inactive are the calls of the source.
Further: test concentration not given here.

Turning to `COC(=O)C(CC#Cc1ccc2c(c1)[C@]1(C(=O)N2)[C@H](C(=O)N2CCN(c3ncccn3)CC2)[C@H]2C(=O)O[C@H](c3ccccc3)[C@H](c3ccccc3)N2[C@@H]1c1ccc(OCCO)cc1)C(=O)OC`, the z-score in assay [1] is -0.0572; in assay [2] it was -0.609; in [3], 1.09; in assay [4], 0.607; in assay [5], 0.363; in [6] it was -0.612. Further, the z-score in assay [7] was 0.895 (inactive); in [8], -0.933; in [9], -1.44; in [10], -0.178 (inactive).
On to `[N-]=[N+]=NCc1ccccc1[C@H]1OC(c2ccc(OCCCO)cc2)=N[C@@]1(CCS(=O)(=O)c1ccccc1)C(=O)N1CCCCC1`, for which the z-score in [1] is 0.481; in assay [2], 1.03; in [3], -0.0898; in [4], -0.133; in assay [5], -0.946; in [6] it was -0.0617. Besides, the z-score in assay [7] was 1.04 (inactive); in [8] it was -1.11; in [9] it was -1.11; in [10], -0.743 (inactive).
Regarding `CN(C)c1ccc(C(O)C2C=CC3C(=O)N(c4ccccc4)C(=O)C3N2Nc2ccc([N+](=O)[O-])cc2)cc1` (stereo not given), the z-score in assay [1] was -0.455; in assay [2], -1.25; in assay [3], 0.583; in assay [4], -0.676; in assay [5], -0.215; in [6] it was -1.01. The z-score is -2.19 (inactive) in assay [7], -0.296 in assay [8], -0.907 in [9] and -0.272 (inactive) in [10].
Turning to `O=C1C2C=CC(C(O)c3ccccc3)N(Nc3ccccc3F)C2C(=O)N1c1ccccc1` (stereo not given), the z-score in assay [1] was -0.826; in [2] it was -0.717; in assay [3] it was 0.925; in assay [4], -1.06; in [5] it was 0.379; in assay [6], 0.12. The z-score was -0.0776 (inactive) in assay [7], -1.04 in assay [8], -1.29 in assay [9] and -0.412 (inactive) in [10].
`O=C1C=C(c2ccccc2)C(=O)c2ccc([C@H]3Oc4ccccc4S(=O)(=O)N4CCC[C@@H]34)cc21`: the z-score was -0.309 in assay [1]; -0.319 in [2]; -1.07 in [3]; -3.23 in [4]; -4.03 in [5]; -3.82 in assay [6]. Further, the z-score in assay [7] is -1.83 (inactive); in [8], -1.23; in assay [9] it was -2.69; in assay [10], -0.602 (inactive).
With `CC(=O)NCCCC[C@@H]1NC(=O)[C@H]2C[C@@H](C(=O)NCCCC[N+](C)(C)C)[C@@H](c3cccc(OCCO)c3)N2C1=O`, the z-score in assay [1] was -0.443; in assay [2] it was 0.247; in assay [3] it was -0.641; in assay [4] it was -1.7; in [5] it was 0.206; in assay [6], 0.105. Also, the z-score in [7] was 0.169 (inactive); in assay [8] it was -0.336; in [9], 1.03; in assay [10], -0.549 (inactive).
With `COCCOC(=O)N1C(=O)[C@@]2(c3cc(C#CCNC(N)=O)ccc31)[C@H](C(=O)N1CCc3cc(OC)c(OC)cc3C1)[C@H]1C(=O)O[C@H](c3ccccc3)[C@H](c3ccccc3)N1[C@@H]2c1ccccc1OCCO`, the z-score is 0.573 in assay [1]; 0.376 in [2]; 0.479 in [3]; 0.576 in assay [4]; -0.529 in [5]; -1.2 in assay [6]. The z-score in assay [7] was 1.72 (inactive); in assay [8], -0.502; in assay [9], -0.98; in assay [10], -0.286 (inactive).
Consider `NC(=O)N1C(=O)C2C(C1=O)C1C=C(CCCO)C2C(c2cccs2)N1Cc1cccc(OC(F)(F)F)c1` (stereo not given), for which the z-score is 0.604 in assay [1]; 0.151 in [2]; -0.4 in assay [3]; -2.98 in assay [4]; -1.11 in assay [5]; -0.339 in [6]. The z-score is -0.678 (inactive) in assay [7], 0.146 in [8], 1.37 in [9] and 0.48 (inactive) in assay [10].
Regarding `O=C1O[C@@H](c2ccccc2)[C@@H](c2ccccc2)N2[C@@H](c3ccc(OCCO)cc3)[C@]3(C(=O)Nc4ccccc43)[C@@H](C(=O)O)[C@H]12`, the z-score is -0.644 in assay [1]; 0.624 in [2]; -0.888 in [3]; 0.243 in [4]; -0.146 in [5]; -1.36 in assay [6]. The z-score in assay [7] was -0.174 (inactive); in [8], -0.0788; in [9], -1.13; in [10], 0.225 (inactive).
For `COc1ccc([Si](C)(C)[C@@H]2[C@@H](CC(=O)N(CCO)Cc3ccccc3)O[C@]3(C(=O)N(c4ccccc4)c4ccccc43)[C@H]2C)cc1`, the z-score in assay [1] was -2.69; in [2], 1.11; in [3] it was -4.56; in [4], -2.67; in assay [5], -4.36; in assay [6], -0.899. For the same compound, the z-score in assay [7] was 0.928 (inactive); in assay [8] it was -1.08; in assay [9], -2.3; in assay [10], -1.94 (inactive).
As for `O=C1C[C@@](C(=O)NCCN2CCOCC2)(c2ccc([N+](=O)[O-])cc2)[C@@H](c2ccc(CO)cc2I)N1C1CCCCC1`, the z-score was 0.465 in assay [1]; 0.267 in assay [2]; -0.696 in assay [3]; -1.55 in [4]; -0.764 in assay [5]; 2.87 in assay [6]. For the same compound, the z-score in assay [7] was 0.264 (inactive); in [8] it was -0.444; in assay [9] it was 0.267; in [10], 2.01 (inactive).
For `[N-]=[N+]=NCc1ccccc1C[C@@]1(C(=O)N2CCOCC2)N=C(c2ccc(OCCCO)cc2)O[C@@H]1c1ccccc1`, the z-score in assay [1] is -1.99; in assay [2], 1.69; in [3] it was -1.7; in assay [4] it was -3.43; in assay [5], -4.4; in assay [6], -0.801. Also, the z-score was 0.86 (inactive) in assay [7], -1.25 in assay [8], -1.12 in assay [9] and -1.32 (inactive) in assay [10].
Turning to `C=CCC(OC(C)=O)[C@@H]1[C@@H](N(Cc2cc3ccccc3o2)C(=O)Cc2ccc(F)cc2)c2cc(OCCCO)ccc2N1C(=O)c1ccc2ccccc2c1` (stereo not given in full), the z-score was -0.0032 in [1]; -0.0993 in assay [2]; 1.93 in [3]; -0.915 in assay [4]; 0.0905 in assay [5]; 0.855 in assay [6]. Besides, the z-score in [7] is 0.0661 (inactive); in assay [8], -0.159; in [9], 0.687; in [10], 0.443 (inactive).
`COc1ccc(-c2cc3c(c(CCc4ccccc4)n2)[Si](C(C)C)(C(C)C)OC3)cn1`: the z-score in assay [1] is 0.342; in assay [2], -0.171; in assay [3], -0.999; in assay [4], -1.68; in assay [5], -2.05; in assay [6] it was -0.911. The z-score in assay [7] was -0.315 (inactive); in assay [8] it was -0.738; in assay [9], -0.24; in assay [10], 2.35 (inactive).
With `[N-]=[N+]=NCc1ccccc1C[C@@]1(C(=O)N2CCCCC2)N=C(c2ccc(OCCCO)cc2)O[C@@H]1c1ccccc1`, the z-score is -1.26 in [1]; -0.813 in assay [2]; -2.13 in assay [3]; -3.11 in assay [4]; -4.35 in assay [5]; 0.622 in [6]. Moreover, the z-score in [7] is -0.209 (inactive); in [8] it was -1.28; in [9], -2.34; in assay [10] it was -0.949 (inactive).
